# High-throughput results: PubChem, Broad Institute
# Sampled rows, rich in hits. Any-hit rate of the full collection: about 6.8%.
# C diff HTS: C. difficile growth inhibition; actives 0.25% (n = 86,000); growth activity, negative = inhibition, % at 16 µg/mL (by protocol); Clostridium difficile clinical isolate growth, OD600, 24 h; stronger effect = lower value;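 active = mean growth activity at or below -80% and every replicate also at or below -80%; inconclusive = mean at or below -80% but some replicate above -80%; inactive = mean growth activity above -80%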;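 also: 0% = DMSO wells and -100% = levofloxacin 16 µg/mL wells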
# T cruzi growth-1: T. cruzi proliferation inhibition; T. cruzi beta-gal in NIH3T3, GalScreen luminescence, 90 h; inhibition, % at 8.34 µM; actives 5.9% (n = 77,000);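 active = mean inhibition above about 93%, with at least 55% of replicates each passing it, limit read from the data, passing the limit was not always enough; inconclusive = only one of those two conditions holds; inactive = neither condition holds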
# Pf Dd2 inh: inhibitors of Plasmodium falciparum Dd2 growth; activity change, % at 10 µM; actives 2.3% (n = 94,000); AID 1159554; P. falciparum Dd2 growth, SYBR Green, 72 h; stronger effect = lower value; in the data active = activity change below about -80%; inconclusive = no clear call, values can overlap the other calls
# T cruzi growth-2: inhibitors of T. cruzi proliferation. shares compounds with T cruzi growth-1. T. cruzi beta-gal in NIH3T3, GalScreen luminescence, 90 h. inhibition, % at 8.35 µM. actives 72% (n = 5,600). AID 651739;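 active = mean replicate inhibition above about 95% and at least 55% of replicates individually reaching it, limit read from the data; inconclusive = only one of the two criteria is met; inactive = neither criterion is met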
# T cruzi growth-3: inhibitors of T. cruzi proliferation | shares compounds with T cruzi growth-1 | T. cruzi beta-gal in NIH3T3, GalScreen luminescence, 90 h | inhibition, % at 2.09 µM | actives 21% (n = 5,600) | AID 651740;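 active = mean inhibition above about 95%, with at least 55% of replicates also reaching it, limit read from the data; inconclusive = meets just one of the two conditions; inactive = meets neither condition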;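 also: plate controls were neutral control median for no effect and positive control median for full effect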
# 3T3 cytotox: kills mouse NIH/3T3 fibroblasts; actives 14% (n = 5,600); shares compounds with T cruzi growth-1; cytotoxicity (signal decrease), % at 8.35 µM; NIH/3T3 viability, CellTiter-Glo ATP luminescence, 90 h;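 active = mean signal decrease across replicates above about 35% based on untreated-well scatter, with enough replicates individually passing, limit read from the data; inconclusive = no rule stated though some were filed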;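 also: 0% = median of neutral control wells and 100% = median of positive control wells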
# 3T3 cytotox 2: cytotoxicity in mouse NIH/3T3 fibroblasts; actives 56% (n = 5,600); AID 651744; inhibition, % at 24.9 µM; shares compounds with T cruzi growth-1; NIH/3T3 viability, CellTiter-Glo ATP luminescence, 90 h;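 active = mean loss of cell viability signal at or above a set limit, and enough replicates individually reaching it; inconclusive = meets only the mean limit or only the replicate share; inactive = meets neither condition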;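 also: 0% = median of neutral control wells and 100% = median of positive control wells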
# * hit, by the source's call; ? = inconclusive; . = no result shown.
SMILES,C diff HTS,T cruzi growth-1,Pf Dd2 inh,T cruzi growth-2,T cruzi growth-3,3T3 cytotox,3T3 cytotox 2
C[C@H](CO)N1C[C@H](C)[C@H](CN(C)Cc2ccc(-c3ccccc3)cc2)Oc2ccc(NC(=O)NC3CCCCC3)cc2C1=O,25.7,111.0*,12.7,104.2*,18.8,12.7,47.0*
C[C@@H]1CN([C@H](C)CO)C(=O)c2cccc(NC(=O)c3ccc(-c4nccs4)cc3)c2O[C@@H]1CN(C)S(=O)(=O)c1cn(C)cn1,0.7,9.1,-29.3,.,.,.,.
COCC#Cc1ccc([C@H]2[C@H]3CN(C(=O)CN(C)C)CCCCN3[C@H]2CO)cc1,-6.6,21.1,6.0,.,.,.,.
CC(=O)N1CCCCN2[C@H](CO)[C@H](c3ccc(-c4ccc(C)cc4)cc3)[C@@H]2C1,-9.9,116.7*,9.6,98.0*,15.7,44.2*,34.2*
C[C@H]1CN([C@@H](C)CO)C(=O)c2cc(Br)cnc2O[C@@H]1CN(C)C(=O)Nc1ccc(C(F)(F)F)cc1,-0.2,101.6*,-9.3,108.2*,58.6,-9.7,53.6*
O=C(C[C@@H]1C[C@@H]2c3cc(NC(=O)c4ccc5c(c4)OCO5)ccc3O[C@@H]2[C@H](CO)O1)NCc1cccc(F)c1,-8.0,35.3,-17.2,.,.,.,.
C[C@H](CO)N1C[C@H](C)[C@@H](CN(C)Cc2ccccc2)OCCCC[C@H](C)Oc2ccc(NC(=O)c3ccncc3)cc2C1=O,-3.7,74.1,14.6,.,.,.,.
N#C[C@H]1[C@H](c2ccc(C#Cc3cccc(F)c3)cc2)[C@@H](CO)N1C(=O)C1CCC1,-0.4,97.0*,-52.2,97.2*,108.8*,17.4,11.8
COc1ccc2c3c([nH]c2c1)[C@H](CO)N(C(=O)CN(C)C)CC31CN(Cc2ccncc2)C1,3.9,.,-32.4,.,.,.,.
C[C@H]1CN([C@@H](C)CO)S(=O)(=O)c2ccc(C#Cc3ccncc3)cc2O[C@H]1CN(C)S(=O)(=O)c1ccccc1,1.6,69.6,-39.9,.,.,.,.
O=C(Nc1ccc(-c2ccccc2)cc1)[C@H]1[C@H](CO)[C@H]2Cn3c(cccc3=O)[C@H]2N1CC1CCCC1,0.1,.,-40.0,.,.,.,.
C[C@H](CO)N1C[C@H](C)[C@H](CN(C)Cc2ccc3c(c2)OCO3)Oc2ccc(NC(=O)NC3CCCCC3)cc2C1=O,4.4,100.1*,18.2,?,97.0*,27.8,51.3*
N#C[C@@H]1[C@@H](c2ccc(C#Cc3ccc(F)cc3)cc2)[C@H](CO)N1C(=O)C1CCC1,-2.4,87.1,-77.8,.,.,.,.
O=C(C[C@@H]1CC[C@@H]2[C@H](COC[C@@H](O)CN2Cc2ccc(C(F)(F)F)cc2)O1)NCCc1ccccc1,-2.0,.,-6.9,.,.,.,.
C[C@@H]1CN([C@@H](C)CO)S(=O)(=O)c2ccc(/C=C/c3ccccc3)cc2O[C@H]1CN(C)Cc1cncnc1,-7.4,121.2*,-88.7*,111.7*,97.3*,53.7*,61.1*
Cc1ccc(S(=O)(=O)Nc2ccc3c(c2)C(=O)N([C@@H](C)CO)C[C@@H](C)[C@@H](CN(C)CC2CC2)OCCCC[C@@H](C)O3)cc1,-3.4,?,-27.7,81.3,25.9,-12.9,-13.7
O=C(CC1CC1)Nc1ccc2c(c1)[C@@H]1C[C@H](CC(=O)N3CCCCC3)O[C@H](CO)[C@@H]1O2,-0.7,11.3,19.8,.,.,.,.
C/C=C/c1ccc2c(c1)O[C@@H](CN(C)C(=O)Cc1cccnc1)[C@@H](C)CN([C@H](C)CO)S2(=O)=O,1.1,.,23.5,.,.,.,.
CN(C)CCCNC(=O)[C@@H]1[C@@H](CO)[C@@H]2Cn3c(ccc(-c4ccccc4)c3=O)[C@H]1N2C(=O)CC1CC1,-6.0,-1.2,.,.,.,.,.
C[C@@H]1CCCCO[C@H](CN(C)S(=O)(=O)c2ccccc2)[C@H](C)CN([C@@H](C)CO)C(=O)c2cc(NC(=O)Nc3ccccc3)ccc2O1,.,51.0,-40.6,.,.,.,.
CCS(=O)(=O)N1CCCCN2[C@H](C1)[C@H](c1ccc(-c3ccccc3F)cc1)[C@@H]2CO,-7.0,91.9,-17.0,.,.,.,.
CCNC(=O)C[C@H]1CC[C@H]2[C@H](COc3ccc(NC(=O)Nc4cccc(C)c4)cc3C(=O)N2C)O1,1.0,-7.9,-7.7,.,.,.,.
COc1cccc(C(=O)N2C[C@@H]3[C@H](c4ccccc42)[C@@H](CO)N3Cc2ccccc2Cl)c1,22.4,23.2,-18.5,.,.,.,.
C[C@H]1CN([C@@H](C)CO)C(=O)c2cccc(NC(=O)C3CC3)c2O[C@@H]1CN(C)C(=O)Nc1ccc(F)cc1,-2.4,19.0,12.2,.,.,.,.
C[C@@H]1CN([C@H](C)CO)C(=O)Cc2cc(NC(=O)C3CCCCC3)ccc2O[C@@H]1CN(C)C(=O)Nc1ccc2c(c1)OCO2,-2.2,21.4,1.9,.,.,.,.
SMILES,C diff HTS,T cruzi growth-1,Pf Dd2 inh,T cruzi growth-2,T cruzi growth-3,3T3 cytotox,3T3 cytotox 2
CC(C)NC(=O)N(C)C[C@H]1Oc2cc(C#Cc3cccc(F)c3)ccc2S(=O)(=O)N([C@@H](C)CO)C[C@@H]1C,-7.9,116.0*,-22.2,99.4*,58.5,22.1,44.7*
CCC(=O)Nc1ccc2c(c1)OC[C@@H](C)N(C(=O)c1ccc(F)cc1)C[C@H](C)[C@H](OC)CN(C)C2=O,.,-4.0,-1.9,.,.,.,.
C[C@H](CO)N1C[C@H](C)[C@H](CN(C)C(=O)c2cccc(F)c2)Oc2cc(C#CC3CC3)ccc2S1(=O)=O,6.0,.,34.9,.,.,.,.
COc1ccc(-c2ccccc2[C@H]2[C@@H](CO)N(C(=O)C3CCCCC3)[C@H]2C#N)cc1,-4.1,.,9.6,.,.,.,.
O=C([C@H]1[C@H](CO)[C@H]2Cn3c(cccc3=O)[C@@H]1N2Cc1cccc(Cl)c1)N1CCOCC1,7.1,99.6*,.,-37.8,26.8,-10.3,-1.5
CCC(=O)Nc1ccc2c(c1)OC[C@H](C)N(Cc1ccccn1)C[C@@H](C)[C@H](OC)CN(C)C2=O,.,83.7,6.5,.,.,.,.
N#C[C@@H]1[C@H](c2ccc(-c3cncnc3)cc2)[C@@H](CO)N1C(=O)Cc1ccccc1,-9.6,88.1,31.1,.,.,.,.
Cc1cccc(-c2ccc([C@@H]3[C@@H](CO)N4CCCCN(C(=O)c5cccnc5)C[C@H]34)cc2)c1,-2.9,?,11.1,55.9,-11.9,10.6,30.3*
CCNC(=O)C[C@@H]1CC[C@H]2[C@@H](COC[C@H](O)CN2C(=O)Nc2ccc(Cl)c(Cl)c2)O1,.,34.4,2.9,.,.,.,.
N#C[C@@H]1N[C@H](CO)[C@H]1c1ccc(C2=CCCC2)cc1,-6.8,101.2*,23.1,88.9,-0.9,-25.7,-1.5
O=C(c1ccccn1)N1CC[C@@H]2[C@H]1c1cc(Br)ccc1N[C@@H]2CO,1.9,44.0,-5.3,.,.,.,.
CCCNC(=O)[C@H]1[C@H](CO)[C@H]2Cn3c(ccc(C4=CCCCC4)c3=O)[C@@H]1N2Cc1cocn1,0.2,-10.6,6.5,.,.,.,.
C[C@@H]1CN([C@H](C)CO)C(=O)c2cc(C#CC3CCCC3)cnc2O[C@H]1CN(C)C(=O)Nc1ccccc1,-5.8,99.2*,-29.4,104.0*,42.9,-5.8,2.3
C[C@H]1CCCCO[C@@H](CN(C)Cc2ccc(C(=O)O)cc2)[C@@H](C)CN([C@@H](C)CO)C(=O)c2cc(NC(=O)C3CCCCC3)ccc2O1,-2.3,-17.9,10.1,.,.,.,.
